Measurements taken from PubChem BioAssay (Tox21).
Where “and” joins values, the source holds several entries; their conditions need not be identical. Equal entries are not always repeated. Records with an inconclusive call do not appear. A call without a number means that no potency is given here. More than one record can exist for a structure, and the calls need not agree. Calls of active or inactive are those of the source. Unless noted, calls follow the shape of the dose curve; as a rule, active = well fitted curve in the direction sought with a large enough effect in the repeat runs; inconclusive = weak or mixed curves; inactive = no such curve, though single readings can be large; an effect the other way counts as inactive or inconclusive.

What was measured:
[1] = qHTS assay for small molecule agonists of the p53 signaling pathway (AID 651631; calls by dose curve; also: nearly all actives have a fitted effect of over 15% in size; also: potency is read from the fitted curve at half-maximal effect); conditions: HCT-116 p53RE-bla reporter, beta-lactamase FRET ratio, 16 h; series mostly up to 73.3 µM
How it was run: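 Fluorescence intensity from cleaved LiveBLAzer B/G substrate (2 h, room temperature) served as the signal. Beforehand, HCT-116 reporter cells bearing p53 response elements were treated 16 h at 37 °C with DMSO-dissolved compounds.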

[2] = qHTS assay for small molecules that induce genotoxicity in human embryonic kidney cells expressing luciferase-tagged ATAD5 (AID 651632); conditions: HEK293T ATAD5-luciferase induction, 16 h; series mostly up to 83.3 µM; also: nearly all actives have a fitted effect of over 15% in size
How it was run: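 DMSO vehicle served as the control. HEK293T reporter cells, 16 hr at 37C, then 30 min Amplite at room temperature; ATAD5 induction is measured as luciferase activity.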

[3] = qHTS assay for small molecule agonists of the p53 signaling pathway - cell viability (AID 651633; calls by dose curve; also: nearly all actives have a fitted effect of over 30% in size; also: potency is read from the fitted curve at half-maximal effect); conditions: p53RE-bla HCT-116 viability, ATP luminescence, 16 h; series mostly up to 83.3 µM
How it was run: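 Viability counter-read: CellTiter-Glo luminescence (30 min, room temperature) in the same p53RE-bla plates. These plates had been exposed to compounds for 16 h at 37 C.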

[4] = qHTS assay for small molecules that induce genotoxicity in human embryonic kidney cells expressing luciferase-tagged ATAD5 - cell viability (AID 651634; calls by dose curve; also: nearly all actives have a fitted effect of over 25% in size; also: potency is read from the fitted curve at half-maximal effect); conditions: HEK293T ATAD5-luc cells viability, CellTiter-Fluor, 15.5 h; series mostly up to 83.3 µM
How it was run: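 Here HEK293T cells with the ATAD5 luciferase reporter are incubated with test compounds for 15.5 hr, and cytotoxicity is then gauged by measuring protease activity in live cells using fluorescence.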

[5] = qHTS assay to test for compound auto fluorescence at 590 nm (red) in HepG2 cells (AID 720674); conditions: HepG2 autofluorescence, red 540/590 nm, 1 h; series mostly up to 91.3 µM
How it was run: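 Red autofluorescence (Ex/Em 540/590 nm, Rose Bengal sodium equivalents) was measured in HepG2 cells, 2,000 per well in MEM plus 10% FBS, plated overnight at 37 C. Readings were taken 1 hr after adding 23 nL compound or DMSO, at 37 C and 5% CO2.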

[6] = qHTS assay to test for compound auto fluorescence at 535 nm (green) in HepG2 cells (AID 720675); conditions: green autofluorescence 485/535 nm, 1 h; series mostly up to 91.3 µM
[7] = qHTS assay to test for compound auto fluorescence at 460 nm (blue) in HEK293 cells (AID 720678); conditions: blue autofluorescence 405/460 nm; series mostly up to 91.3 µM
How it was run: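 HEK293, 2,000 cells/well, 10% dialyzed FBS; attach 4-5 hr 37C; pin compound or DMSO; o/n 37C/5% CO2; fluorescence 405/460 nm; triamterene-equivalent units.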

[8] = qHTS assay to test for compound auto fluorescence at 590 nm (red) in HEK293 cells (AID 720679); conditions: red autofluorescence 540/590 nm; series mostly up to 91.3 µM
How it was run: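 Intensity at 540nm excitation and 590nm emission is reported as Rose Bengal sodium-equivalent autofluorescence. Measurements followed overnight exposure (37C, 5% CO2) of HEK293 cells, 2,000 per well, to 23 nL compound.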

[9] = qHTS assay for small molecule disruptors of the mitochondrial membrane potential - cell viability (AID 720634; calls by dose curve; also: nearly all actives have a fitted effect of over 20% in size; also: potency is read from the fitted curve at half-maximal effect); conditions: HepG2 viability, ATP luminescence (CellTiter-Glo), 1 h; series mostly up to 83.2 µM
How it was run: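 Viability of HepG2 cells is scored from ATP content by luminescence; cells are exposed to compound for 1 hr at 37 C and 5% CO2, then dosed with m-MPI dye before the CellTiter-Glo reagent.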

[10] = qHTS assay for small molecule disruptors of the mitochondrial membrane potential (AID 720635); conditions: HepG2 mitochondrial membrane potential, Mito-MPS dye ratio; series mostly up to 83.2 µM; also: potency is read from the fitted curve at half-maximal effect
How it was run: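 Mitochondrial membrane potential tracked with Mito-MPS dye, red aggregates (ex 540/em 590 nm) against green monomers (ex 490/em 535 nm). Compound treatment 1 hr at 37C, dye 30 min in HepG2.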

| SMILES | Potency [1] | Potency [2] | Potency [3] | Potency [4] | outcome [5] | outcome [6] | outcome [7] | outcome [8] | Potency [9] | Potency [10] |
| --- | --- | --- | --- | --- | --- | --- | --- | --- | --- | --- |
| COC(=O)c1ccc(O)cc1 | inactive | inactive | inactive | inactive | inactive | inactive | inactive | inactive | – | – |
| OC[C@@H](O)[C@@H](O)[C@H](O)[C@H](O)CO | inactive | inactive | inactive | inactive | inactive | inactive | inactive | inactive | inactive | inactive |
| C#C[C@]1(O)CC[C@H]2[C@@H]3CCc4cc(O)ccc4[C@H]3CC[C@@]21C | 8.41 µM (active) and 7.64 µM (active) and 6.11 µM (active) | inactive | inactive | 15.2 µM (active) | inactive | – | inactive | inactive | inactive | 13.3 µM (active) and 13.6 µM (active) and 17.2 µM (active) |
| Cc1cccc(C)c1O | inactive | inactive | inactive | inactive | inactive | – | inactive | inactive | inactive | inactive |
| CCN1CCCC1=O | inactive | inactive | inactive | inactive | inactive | inactive | inactive | inactive | inactive | inactive |
| C/C=C/c1ccc(O)c(OC)c1 | inactive | inactive | inactive | inactive | inactive | inactive | inactive | inactive | inactive | 61.1 µM (active) |
| CC1(C)O[C@@H]2[C@@H](CO[C@@]3(COS(N)(=O)=O)OC(C)(C)O[C@@H]23)O1 | inactive | inactive | inactive | inactive | inactive | inactive | inactive | inactive | inactive | inactive |
| CCOC(=O)C(C)(C)Oc1ccc(Cl)cc1 | inactive | inactive | inactive | inactive | inactive | inactive | inactive | inactive | inactive | inactive |
| Oc1cccc(O)c1 | inactive | inactive | inactive | inactive | inactive | inactive | inactive | inactive | inactive | inactive |
| COc1ccccc1NC(=O)CC(C)=O | inactive | inactive | inactive | inactive | inactive | – | inactive | inactive | inactive | inactive |
| NC(=O)N/N=C/c1ccc([N+](=O)[O-])o1 | inactive | inactive | inactive | – | inactive | inactive | inactive | inactive | inactive | 15.4 µM (active) |
| COC(=O)c1ccc(C=O)cc1 | – | inactive | inactive | inactive | inactive | inactive | inactive | inactive | inactive | inactive |
| Nc1cccc(N)c1 | inactive | inactive | inactive | inactive | inactive | inactive | inactive | inactive | inactive | 24 µM (active) |
| CCCCC/C(C=O)=C\c1ccccc1 | inactive | inactive | inactive | inactive | inactive | – | inactive | inactive | inactive | inactive |
| COc1ccccc1O | inactive and 4.35 µM (active) | inactive | inactive | inactive | inactive | inactive | inactive | inactive | inactive | inactive |
| O=c1cc[nH]c(=O)[nH]1 | inactive | inactive | inactive | inactive | inactive | inactive | inactive | inactive | inactive | inactive |
| Cc1c(N(C)CS(=O)(=O)O)c(=O)n(-c2ccccc2)n1C | inactive | inactive | inactive | inactive | inactive | – | inactive | inactive | inactive | inactive |
| CCOCCO | inactive | inactive | inactive | inactive | inactive | inactive | inactive | inactive | inactive | inactive |
| CC(C)(C)NCC(O)c1ccc(O)c(CO)c1 (stereo unspecified) | inactive | inactive | inactive | – | inactive | inactive | inactive | inactive | inactive | inactive |
| O=[N+]([O-])c1ccc(O)cc1 | inactive | inactive | inactive | 56.6 µM (active) | inactive | inactive | inactive | inactive | inactive | 71.2 µM (active) and 61.1 µM (active) |
| CC(=O)c1ccc(S(=O)(=O)NC(=O)NC2CCCCC2)cc1 | inactive | inactive | inactive | inactive | inactive | inactive | inactive | inactive | inactive | inactive |

| SMILES | Potency [1] | Potency [2] | Potency [3] | Potency [4] | outcome [5] | outcome [6] | outcome [7] | outcome [8] | Potency [9] | Potency [10] |
| --- | --- | --- | --- | --- | --- | --- | --- | --- | --- | --- |
| C1CNCCN1 | inactive | inactive | inactive | inactive | inactive | – | inactive | inactive | inactive | inactive |
| CCCCCCCC(=O)OCC(O)CO (stereo unspecified) | inactive | inactive | inactive | inactive | inactive | – | inactive | inactive | inactive | inactive |
| CCN(CC)CCOC(=O)c1ccc(N)cc1 | inactive | inactive | inactive | inactive | inactive | – | inactive | inactive | inactive | – |
| O=C(O)CN(CC(=O)O)CC(=O)O | inactive | inactive | inactive | inactive | inactive | – | inactive | inactive | – | – |
| NC(=O)N1c2ccccc2C=Cc2ccccc21 | – | inactive | inactive | inactive | inactive | inactive | inactive | inactive | inactive | inactive |
| CC(=O)OC/C=C(C)/C=C/C=C(C)/C=C/C1=C(C)CCCC1(C)C | inactive | inactive | inactive | inactive | inactive | inactive | inactive | inactive | inactive | inactive |
| O=C1CCCCCN1 | inactive | inactive | inactive | inactive | inactive | inactive | inactive | inactive | inactive | inactive |
| Cc1cccc(Nc2cc(Cl)nc(SCC(=O)O)n2)c1C | inactive | inactive | inactive | inactive | inactive | – | inactive | inactive | inactive | inactive |
| NC(=O)NO | inactive | inactive | inactive | inactive | inactive | inactive | inactive | inactive | inactive | inactive |
| CCCCOCCOCCSC#N | – | inactive | inactive | inactive | inactive | inactive | inactive | inactive | inactive | inactive |
| NC(N)=NC(N)=NCCc1ccccc1 | – | inactive | inactive | inactive | inactive | inactive | inactive | inactive | inactive | inactive |
| COC(=O)C1CCC(C(=O)OC)CC1 (stereo unspecified) | – | inactive | inactive | inactive | inactive | inactive | inactive | inactive | inactive | inactive |
| Cc1c(N(C)C)c(=O)n(-c2ccccc2)n1C | – | inactive | inactive | inactive | inactive | inactive | inactive | inactive | inactive | inactive |
| C=C(C)C(N)=O | – | inactive | inactive | inactive | inactive | inactive | inactive | inactive | inactive | inactive |
| CC(=O)Oc1ccccc1C(=O)O | – | inactive | inactive | inactive | inactive | – | inactive | inactive | inactive | inactive |
| CO[C@H]1C=CO[C@@]2(C)Oc3c(C)c(O)c4c(O)c(c(/C=N/N5CCN(C)CC5)c(O)c4c3C2=O)NC(=O)/C(C)=C\C=C[C@H](C)[C@H](O)[C@@H](C)[C@@H](O)[C@@H](C)[C@H](OC(C)=O)[C@@H]1C | – | inactive | inactive | 23.7 µM (active) and 48.8 µM (active) and 39 µM (active) | inactive | inactive | inactive | inactive | inactive | 10.6 µM (active) and 24.5 µM (active) and 11 µM (active) |
| CC(C)(C)CC(C)(C)c1ccc(O)c(-n2nc3ccccc3n2)c1 | – | inactive | 49.2 µM (active) and 48.6 µM (active) | inactive | inactive | inactive | inactive | inactive | inactive | 10.6 µM (active) and 24.7 µM (active) and 30.6 µM (active) |
| C#C[C@]1(O)CC[C@H]2[C@@H]3CCC4=CC(=O)CC[C@@H]4[C@H]3CC[C@@]21CC | – | inactive | inactive | inactive | inactive | – | inactive | inactive | inactive and 48.6 µM (active) | inactive |
| COCC(C)N (stereo unspecified) | – | inactive | inactive | inactive | inactive | – | inactive | inactive | inactive | inactive |
| NC(=O)OCC(COC(N)=O)c1ccccc1 | – | inactive | inactive | inactive | inactive | inactive | inactive | inactive | inactive | inactive |
| C[C@]12C[C@H](O)[C@H]3[C@@H](CCC4=CC(=O)CC[C@@]43C)[C@@H]1CC[C@@H]2C(=O)CO | – | inactive | inactive | inactive | inactive | inactive | inactive | inactive | inactive | inactive |
